Reference: PubChem BioAssay (NCI)
About 79,000 compounds went through this panel and 15% of them were active in at least one assay; those are over-represented in the sample as a whole. Values without a mark were called inactive. Activity calls are given as the source filed them. No stated cut-off is given here; in the data, active means growth inhibition above about 70%; inactive means the rest.

Experiment: NCI Yeast Anticancer Drug Screen. Data for the mlh1 rad18 strain (AID 175)
Conditions: S. cerevisiae mlh1 rad18 strain growth inhibition, hits give high values
Experimental: Growth inhibition of yeast strains with defined genetic alterations is measured as a screen for potential anti-cancer activity. Selected strains with alterations in DNA damage repair or cell cycle control were exposed to compounds and growth inhibition was measured relative to vehicle treated controls. The strain used in this assay is mlh1 rad18

[1] = at 5.0 µM (retest, dose inferred, filed as 0.5)
[2] = at 50.0 µM (retest, dose inferred, filed as 5.0)

Structure (SMILES)	growth inhibition [1]	growth inhibition [2]	growth inhibition (at 50.0 µM)
O=C1CCCC/C1=C\c1ccc(Br)cc1	-17%	99% (active)	92.7% (active)
Cc1ccc2[nH]c3cc4ccncc4cc3c2c1	40%	95% (active)	49.9%
O=[N+]([O-])c1cccc2c(O)cccc12	0%	43%	73.5% (active)
CCCCCCc1cc(C(=O)N/N=C\c2cccc([N+](=O)[O-])c2)c2ccccc2n1	0%	-7%	-9.4%
c1ccc2c(CCc3ccncc3)c[nH]c2c1	-13%	65%	57.5%
OC12C3C4CC5C(C4[C@@H]1Br)C2[C@@](O)(c1c(F)c(F)c(F)c(F)c1F)C53 (some centres not stated)	8%	35%	73.7% (active)
O=[N+]([O-])c1c(Cl)cccc1-c1c[nH]cc1Cl	44%	99% (active)	37.8%
ClCc1ccc2ccc3ccc(CCl)nc3c2n1	72% (active)	94% (active)	62%
CC(CN(C)C)C(/C=C/c1ccccc1)=N\NC(=O)c1ccccc1 (configuration not stated)	2%	11%	-3.6%
CSc1nc2nn(Cc3ccccc3)cc2c(=O)[nH]1	20%	39%	11.8%
CCN(CC)CCOc1ccc(C(=C2CCCCC2)c2ccc(OCCN(CC)CC)cc2)cc1	28%	28%	78.5% (active)
CS/C(C#N)=C(\C#N)SC	7%	35%	43.5%
OCCN1c2ccccc2Sc2ccc(Cl)cc21	12%	98% (active)	88.5% (active)
NC(=S)N1N=C2c3ccccc3CC[C@H]2[C@@H]1c1cccs1	-17%	68%	51.3%
